From PubChem BioAssay AID623901 (Broad Institute, 2012)
About 470 (0.14%) of roughly 340,000 compounds were called active. This is one part of a sample in which actives are shown more often than they occur. Values without a mark were called inactive.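 How the source made its calls: active means mean activation of 30% or more, with every replicate also reaching 30%; inconclusive means mean activation of 30% or more but some replicate falls short; inactive means the rest.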

assay: small molecules raising miR-122 sensor signal – cell-based, Huh7 psiCHECK-miR122, Renilla luciferase, single point, primary screen (AID 623901); conditions: 48 h, at 12.5 µM, stronger effect = higher value;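 further: 0% = median of neutral control wells and 100% = median of positive control wells; higher luciferase signal means stronger suppression of miR-122 activity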

Question: For `CC(C)c1cc(C(=O)O)n[nH]1`, which activation is on record?
Answer: Its activation is -143%.

Question: With `O=C(NNC(=O)c1ccccc1O)c1ccccc1O` as the compound, how does the activation read?
Answer: The activation was -530%.

Question: For `O=C(c1ccccc1F)N1C[C@H]2[C@@H](c3ccccc31)[C@@H](CO)N2C(=O)c1ccc(F)cc1`, which activation is on record?
Answer: The activation was -471%.

Question: Which activation does the source give for `CC(C)C#Cc1ccc2c(c1)O[C@@H](CN(C)C(=O)CN(C)C)[C@@H](C)CN([C@H](C)CO)S2(=O)=O` here?
Answer: Its activation is 1.71%.

Question: With `COCC#Cc1cnc2c(c1)C(=O)N([C@H](C)CO)C[C@H](C)[C@H](CN(C)C(=O)Nc1ccccc1OC)O2` as the compound, how does the activation read?
Answer: Its activation is 0.317%.

Question: With `C[C@H](CO)N1C[C@H](C)[C@H](CN(C)Cc2ccncc2)Oc2ncc(C#Cc3cccc(F)c3)cc2C1=O` as the compound, how does the activation read?
Answer: Its activation is -2.31%.

Question: With `CO[C@H]1CN(C)C(=O)c2cc(NC(C)=O)ccc2OC[C@H](C)N(C(=O)CN(C)C)C[C@@H]1C` as the compound, how does the activation read?
Answer: Its activation is -4.03%.

Question: For `CCOc1ccccc1NC(=O)Cn1nnc(C(=O)NCc2cccs2)c1N`, which activation is on record?
Answer: Its activation is -94.8%.

Question: For `C[C@@H]1CN([C@@H](C)CO)C(=O)c2cc(C#Cc3ccccc3)cnc2O[C@H]1CN(C)C(=O)c1ccccn1`, which activation is on record?
Answer: Its activation is 5.71%.

Question: For `C[C@H](CO)N1C[C@H](C)[C@@H](CN(C)S(=O)(=O)c2ccccc2)Oc2ncc(C#Cc3ccccc3F)cc2C1=O`, which activation is on record?
Answer: The activation was 1.81%.

Question: Which activation does the source give for `C[C@H](CO)N1C[C@H](C)[C@H](CN(C)C(=O)Nc2cccc3ccccc23)Oc2ncc(C#Cc3ccccc3)cc2C1=O` here?
Answer: The activation was 8.08%.

Question: For `C[C@@H]1CN([C@@H](C)CO)C(=O)c2cc(-c3cncnc3)cnc2O[C@H]1CN(C)Cc1cncnc1`, which activation is on record?
Answer: The activation was 9.2%.

Question: With `Cn1c(NC(=O)c2ccco2)c(-c2ccccc2Cl)c(=O)c2ccccc21` as the compound, how does the activation read?
Answer: The activation was 66.3% (active).

Question: For `O=C(Nc1ccc(F)cc1)N1CCCCN2[C@H](CO)[C@H](c3ccc(C#Cc4ccccc4)cc3)[C@H]2C1`, which activation is on record?
Answer: Its activation is 34.6% (active).

Question: For `C/C=C/c1cnc2c(c1)C(=O)N([C@H](C)CO)C[C@H](C)[C@@H](CN(C)CC1CCOCC1)O2`, which activation is on record?
Answer: The activation was 2.95%.

Question: For `CCCC(=O)Nc1ccc2c(c1)C(=O)N(C)C[C@H](OC)[C@@H](C)CN[C@H](C)CO2`, which activation is on record?
Answer: Its activation is 1.08%.

Question: Which activation does the source give for `COc1ccc(C(=O)Nc2ccccc2C(=O)N/N=C/c2ccccc2OC)cc1` here?
Answer: Its activation is -115%.

Question: With `COCC#Cc1ccc2c(c1)O[C@@H](CN(C)C(C)=O)[C@H](C)CN([C@H](C)CO)S2(=O)=O` as the compound, how does the activation read?
Answer: The activation was 5.04%.

Question: With `C[C@H](CO)N1C[C@H](C)[C@H](CN(C)C(=O)C2CCOCC2)Oc2ncc(C#Cc3ccccc3F)cc2C1=O` as the compound, how does the activation read?
Answer: Its activation is -1.81%.

Question: Which activation does the source give for `CNC[C@@H]1Oc2cc(-c3ccccc3OC)ccc2S(=O)(=O)N([C@H](C)CO)C[C@H]1C` here?
Answer: Its activation is -5.6%.

Question: Which activation does the source give for `C[C@H](CO)N1C[C@H](C)[C@@H](CN(C)CC2CCOCC2)Oc2ncc(C#Cc3ccc(F)cc3)cc2C1=O` here?
Answer: The activation was 4.08%.

Question: With `C[C@@H]1CN([C@H](C)CO)C(=O)c2cc(C#Cc3ccccn3)cnc2O[C@H]1CN(C)CC1CCOCC1` as the compound, how does the activation read?
Answer: The activation was -7.38%.

Question: For `Cc1ccc(-c2ccc3c(c2)O[C@@H](CN(C)C(=O)NC(C)C)[C@@H](C)CN([C@H](C)CO)S3(=O)=O)cc1`, which activation is on record?
Answer: Its activation is -3.11%.

Question: Which activation does the source give for `CCC(=O)Nc1ccc2c(c1)OC[C@H](C)N(Cc1ccccc1F)C[C@H](C)[C@@H](OC)CN(C)C2=O` here?
Answer: Its activation is 3.89%.

Question: Which activation does the source give for `Cc1ccc(S(=O)(=O)Nc2ccc3c(c2)CC(=O)N([C@@H](C)CO)C[C@H](C)[C@H](CN(C)Cc2ccc(C(=O)Nc4ccccc4N)cc2)O3)cc1` here?
Answer: The activation was -252%.

Question: With `O=C(CC(O)(C(F)(F)F)C(F)(F)F)Nc1ccc(Cl)c(Cl)c1` as the compound, how does the activation read?
Answer: Its activation is 63% (active).

Question: For `CCCNc1ncnc2sc(C)c(C)c12`, which activation is on record?
Answer: Its activation is -122%.

Question: For `CCCN1C[C@@H](C)[C@@H](OC)CN(C)C(=O)c2ccc(NS(C)(=O)=O)cc2OC[C@@H]1C`, which activation is on record?
Answer: Its activation is -0.143%.

Question: For `COCC#Cc1cnc2c(c1)C(=O)N([C@@H](C)CO)C[C@@H](C)[C@@H](CN(C)C(=O)Nc1ccc(OC)cc1)O2`, which activation is on record?
Answer: Its activation is -2.9%.

Question: For `Cc1ccc(OCC(=O)Nc2cccc3c2CCCC3)cc1C`, which activation is on record?
Answer: The activation was -94.9%.

Question: With `C/C=C/c1ccc2c(c1)O[C@H](CN(C)Cc1ccccc1)[C@H](C)CN([C@@H](C)CO)S2(=O)=O` as the compound, how does the activation read?
Answer: Its activation is -0.63%.

Question: Which activation does the source give for `O=C(Nc1cc(S(=O)(=O)Nc2ccc(Cl)cc2)ccc1O)c1ccc(F)cc1F` here?
Answer: Its activation is -118%.

Question: With `CCCC(=O)Nc1ccc2c(c1)C(=O)N(C)[C@H]1CC[C@@H](CC(=O)NCc3cccc(F)c3)O[C@H]1CO2` as the compound, how does the activation read?
Answer: Its activation is -120%.

Question: For `C[C@H]1CN([C@@H](C)CO)S(=O)(=O)c2ccc(C#Cc3ccccc3F)cc2O[C@@H]1CN(C)C(=O)c1ccc2c(c1)OCO2`, which activation is on record?
Answer: The activation was 48% (active).

Question: Which activation does the source give for `CO[C@@H]1CN(C)C(=O)c2cc(NC(=O)C3CCOCC3)ccc2OC[C@H](C)N(C)C[C@H]1C` here?
Answer: Its activation is 0.196%.

Question: With `O=C(CC(F)(F)F)N1C[C@H]2[C@@H](c3ccccc31)[C@H](CO)N2C(=O)Cc1cccnc1` as the compound, how does the activation read?
Answer: Its activation is 33.3% (active).

Question: Which activation does the source give for `CCCN(C)C[C@H]1Oc2ncc(-c3ccccc3OC)cc2C(=O)N([C@H](C)CO)C[C@@H]1C` here?
Answer: The activation was 6.19%.

Question: With `C[C@@H](O)C#Cc1cnc2c(c1)C(=O)N([C@@H](C)CO)C[C@H](C)[C@H](CN(C)Cc1cncnc1)O2` as the compound, how does the activation read?
Answer: The activation was 3.47%.

Question: For `C/C=C/c1ccc2c(c1)O[C@H](CN(C)C(=O)c1ccc3c(c1)OCO3)[C@@H](C)CN([C@H](C)CO)S2(=O)=O`, which activation is on record?
Answer: Its activation is -10.3%.

Question: Which activation does the source give for `COc1ccccc1NC(=O)N(C)C[C@@H]1Oc2ncc(C#CCC(C)C)cc2C(=O)N([C@@H](C)CO)C[C@@H]1C` here?
Answer: The activation was 3.82%.

Question: For `CCCC#Cc1ccc2c(c1)O[C@@H](CN(C)C(=O)CC)[C@@H](C)CN([C@H](C)CO)S2(=O)=O`, which activation is on record?
Answer: The activation was -16.6%.

Question: For `CC(C)C#Cc1ccc2c(c1)O[C@@H](CN(C)C(=O)NC(C)C)[C@H](C)CN([C@H](C)CO)S2(=O)=O`, which activation is on record?
Answer: Its activation is -66.1%.

Question: With `CCC(=O)N(C)C[C@H]1Oc2ncc(C#C[C@@H](C)O)cc2C(=O)N([C@@H](C)CO)C[C@H]1C` as the compound, how does the activation read?
Answer: The activation was 2.8%.

Question: Which activation does the source give for `Cc1cc(C)cc(NS(=O)(=O)c2ccc(F)cc2)c1` here?
Answer: Its activation is -117%.

Question: With `COCC#Cc1cnc2c(c1)C(=O)N([C@@H](C)CO)C[C@@H](C)[C@H](CN(C)C(=O)Nc1ccccc1OC)O2` as the compound, how does the activation read?
Answer: Its activation is -17.8%.

Question: For `C[C@@H]1CN([C@H](C)CO)S(=O)(=O)c2ccc(-c3ccccc3)cc2O[C@@H]1CN(C)C(=O)CC1CC1`, which activation is on record?
Answer: The activation was -0.601%.

Question: With `C[C@H](CO)N1C[C@H](C)[C@@H](CN(C)Cc2ccncc2)Oc2ncc(C#CC3CC3)cc2C1=O` as the compound, how does the activation read?
Answer: Its activation is -22.7%.

Question: With `COCC(=O)Nc1ccc2c(c1)OC[C@H](C)NC[C@H](C)[C@H](OC)CN(C)C2=O` as the compound, how does the activation read?
Answer: Its activation is -0.878%.

Question: Which activation does the source give for `CN1C[C@@H]2[C@H](c3ccccc31)[C@@H](CO)N2C(=O)Nc1ccccc1` here?
Answer: The activation was 41.7% (active).

Question: Which activation does the source give for `C[C@H]1CN([C@@H](C)CO)S(=O)(=O)c2ccc(-c3cccc(C#N)c3)cc2O[C@H]1CN(C)C(=O)c1ccccc1` here?
Answer: Its activation is 4.92%.

Question: With `Cc1cccc(-n2ncc(Cl)c(Cl)c2=O)c1` as the compound, how does the activation read?
Answer: Its activation is 69.6% (active).

Question: With `COCC(=O)N(C)C[C@@H]1Oc2ncc(C#Cc3ccccc3OC)cc2C(=O)N([C@@H](C)CO)C[C@H]1C` as the compound, how does the activation read?
Answer: Its activation is 5.1%.

Question: For `CC(C)C#Cc1ccc2c(c1)O[C@H](CN(C)Cc1ccccn1)[C@H](C)CN([C@H](C)CO)S2(=O)=O`, which activation is on record?
Answer: The activation was -14.1%.

Question: With `C[C@H](O)C#Cc1ccc2c(c1)O[C@H](CN(C)Cc1cccnc1)[C@@H](C)CN([C@H](C)CO)S2(=O)=O` as the compound, how does the activation read?
Answer: Its activation is -6.12%.

Question: For `C[C@@H]1CN([C@@H](C)CO)S(=O)(=O)c2ccc(C#Cc3ccc(F)cc3)cc2O[C@H]1CN(C)S(C)(=O)=O`, which activation is on record?
Answer: The activation was 0.672%.

Question: For `CSc1nc(-c2ccccc2)nc(C(Cl)Cl)n1`, which activation is on record?
Answer: Its activation is 42% (active).

Question: Which activation does the source give for `C[C@@H]1CN([C@@H](C)CO)S(=O)(=O)c2ccc(C#CCC3CCCC3)cc2O[C@H]1CN(C)C(=O)CC1CC1` here?
Answer: The activation was -4.63%.

Question: Which activation does the source give for `C[C@H](O)C#Cc1ccc2c(c1)O[C@@H](CN(C)Cc1cccnc1)[C@H](C)CN([C@H](C)CO)S2(=O)=O` here?
Answer: Its activation is 0.774%.

Question: Which activation does the source give for `Cc1noc(C)c1NC(=O)N(C)C[C@@H]1Oc2cc(C#CCC(C)C)ccc2S(=O)(=O)N([C@H](C)CO)C[C@@H]1C` here?
Answer: The activation was -3.73%.

Question: With `C[C@H](CO)N1C[C@H](C)[C@@H](CN(C)C(=O)C2CC2)Oc2cc(C#CC3CC3)ccc2S1(=O)=O` as the compound, how does the activation read?
Answer: The activation was -21%.

Question: Which activation does the source give for `COc1cccc(-c2ccc3c(c2)O[C@H](CN(C)C(=O)C2CCOCC2)[C@H](C)CN([C@H](C)CO)S3(=O)=O)c1` here?
Answer: Its activation is 40.8% (active).

Question: Which activation does the source give for `COc1ccc(C)cc1S(=O)(=O)Nc1cc2c3c(c1)CCC(=O)N3CCC2` here?
Answer: The activation was -150%.

Question: For `C[C@H]1CN([C@@H](C)CO)C(=O)c2cc(-c3cccc(F)c3)cnc2O[C@@H]1CN(C)Cc1cncnc1`, which activation is on record?
Answer: The activation was -0.0525%.

Question: For `COc1ccc(S(=O)(=O)Nc2ccc(F)cc2)c(C)c1C`, which activation is on record?
Answer: The activation was -231%.

Question: For `O=c1c(-c2ccccc2)coc2c(CN3CCOCC3)c(O)ccc12`, which activation is on record?
Answer: The activation was 35.8% (active).

Question: With `O=C(Cc1ccccc1)N1C[C@@H]2[C@H](c3ccccc31)[C@@H](CO)N2C(=O)Nc1ccc(F)cc1` as the compound, how does the activation read?
Answer: The activation was -92.3%.

Question: Which activation does the source give for `CNC[C@H]1Oc2cc(-c3ccc(OC)cc3)ccc2S(=O)(=O)N([C@H](C)CO)C[C@@H]1C` here?
Answer: The activation was -1.22%.

Question: For `COc1ccc(OCCCC(=O)NCCc2ccccc2)cc1`, which activation is on record?
Answer: The activation was -223%.

Question: Which activation does the source give for `C[C@@H]1CN([C@@H](C)CO)C(=O)c2cc(-c3cncnc3)cnc2O[C@@H]1CN(C)Cc1ccncc1` here?
Answer: The activation was -14.3%.

Question: Which activation does the source give for `C[C@H](CO)N1C[C@H](C)[C@@H](CN(C)Cc2ccc3c(c2)OCO3)Oc2c(NC(=O)C3CCOCC3)cccc2C1=O` here?
Answer: Its activation is -319%.

Question: For `C[C@@H]1CN([C@H](C)CO)C(=O)c2cc(C#CC3CCCC3)cnc2O[C@@H]1CN(C)C(=O)C1CCC1`, which activation is on record?
Answer: The activation was -4.13%.
